PME-1 inh – PME-1 (human) inhibition; Q9Y570; recombinant PME-1, FP-Rh probe fluorescence polarization; inhibition, % at 5.9 µM; hit rate 0.53% among 320,000;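 active means inhibition above the campaign mean of all compounds plus 3 SD, cut at about 26% in these data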;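 further: competitive labeling of PME-1 active site by serine hydrolase directed probe; 0% = PME-1 with DMSO and 100% = wells lacking PME-1 enzyme; inhibitors block probe labeling so polarization falls and inhibition rises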
PAD4 inh – inhibitors of human PAD4. Q9UM07. recombinant PAD4, RCA probe fluorescence polarization. inhibition, % at 6.36 µM. hit rate 0.41% among 330,000. AID 485272;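 active means percent inhibition above a cutoff equal to the mean of all tested compounds plus 3 SD, cut at about 15% in these data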;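 further: 0% = PAD4 with RCA probe and DMSO and 100% = probe without PAD4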
LYPLA1 inh – LYPLA1 (human) inhibition in PME1 counter-screen; O75608; recombinant LYPLA1, FP-Rh probe fluorescence polarization; inhibition, % at 5.9 µM; hit rate 0.16% among 320,000;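 active means inhibition above the mean of all tested compounds plus 3 SD, set per campaign, cut at about 14% in these data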;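 further: inhibitors block serine hydrolase probe labeling of LYPLA1 so polarization falls; 0% = enzyme with DMSO and 100% = wells lacking LYPLA1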
GSTO1 inh – blocks human GSTO1 in RBBP9 counter-screen | hit rate 1.1% among 300,000 | P78417 | recombinant GSTO1, activity-based probe fluorescence polarization | inhibition, % at 5.96 µM;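 active means inhibition above the campaign mean inhibition plus 3 SD, cut at about 35% in these data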;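 further: 0% = GSTO1-1 with DMSO and 100% = wells lacking GSTO1-1 enzyme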
Fam108B counter – Fam108B inhibition, counter-screen for RBBP9 inhibitors; hit rate 0.33% among 300,000; recombinant Fam108B, FP-Rh probe fluorescence polarization; inhibition, % at 9.51 µM; AID 1947;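 active means inhibition above the screen mean inhibition plus 3 SD, computed separately per campaign, cut at about 18% in these data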;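 further: inhibitors lower polarization as less probe binds the enzyme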
LYPLA2 inh – counter-screen for PME1 inhibitors: inhibitors of human LYPLA2; O95372; recombinant LYPLA2, FP-Rh probe fluorescence polarization; inhibition, % at 5.9 µM; hit rate 0.38% among 320,000; AID 2177;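 active means inhibition above the screen-wide mean plus 3 SD, limit set per campaign, cut at about 26% in these data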;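 further: 0% = LYPLA2 with DMSO and 100% = wells lacking LYPLA2 enzyme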
Target sequence (O95372 whole entry, looked up): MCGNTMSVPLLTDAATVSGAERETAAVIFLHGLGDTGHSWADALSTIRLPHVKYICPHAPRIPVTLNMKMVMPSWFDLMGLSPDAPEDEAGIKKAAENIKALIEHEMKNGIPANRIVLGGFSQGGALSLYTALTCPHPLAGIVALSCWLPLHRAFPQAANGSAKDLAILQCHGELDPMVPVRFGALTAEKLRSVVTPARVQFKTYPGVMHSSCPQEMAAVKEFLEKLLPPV
PAD4 FP conf – PAD4 (human) inhibition, confirmed | shares compounds with PAD4 inh | recombinant PAD4, RCA probe fluorescence polarization | inhibition, % at 6.36 µM | hit rate 28% among 1,200 | AID 488796;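 active means mean inhibition across replicates above the hit cutoff set by the earlier primary screen, cut at about 15% in these data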;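 further: inhibitors block active-site labeling by the probe so polarization falls; 0% = PAD4 with probe and DMSO and 100% = probe without PAD4 enzyme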
An asterisk follows results filed as active. Rows were chosen to be rich in hits. Some 1.8% of all compounds tested hit in one or more screens of this group.

For O=Cc1ccc(O)c(O)c1 the results were PME-1 inh -2, PAD4 inh 3, LYPLA1 inh -1, GSTO1 inh 4, Fam108B counter -5 and LYPLA2 inh -2.
Screening Cc1cc2cc(CNC(=O)c3ccc(S(=O)(=O)N4CCCCC4)cc3)ccc2n1C returned PME-1 inh -7, PAD4 inh 31*, LYPLA1 inh 0, GSTO1 inh -2, Fam108B counter -1, LYPLA2 inh -6 and PAD4 FP conf -3.
`Cc1nc(SCC(=O)c2ccccc2)[nH]c(=O)c1Oc1ccc(Cl)cc1` gave PME-1 inh 4, PAD4 inh 21*, LYPLA1 inh 0, GSTO1 inh -2, Fam108B counter -1, LYPLA2 inh -1 and PAD4 FP conf 3.
COc1ccc(C(=O)Cc2ccc3c(c2)OCO3)c(O)c1 was read as PME-1 inh -8, PAD4 inh -2, LYPLA1 inh -5, GSTO1 inh -5, Fam108B counter 2 and LYPLA2 inh 6.
Cc1ccc(N2C(=O)CSC23C(=O)Nc2ccccc23)cc1 (centres undefined) was read as PME-1 inh -1, PAD4 inh 16*, LYPLA1 inh -3, GSTO1 inh 2, Fam108B counter -3, LYPLA2 inh 4 and PAD4 FP conf 19*.
Cc1oc2cc(O)ccc2c(=O)c1-c1nncn1-c1ccccc1 was read as PME-1 inh 14, PAD4 inh 18*, LYPLA1 inh 10, GSTO1 inh 7, Fam108B counter 9, LYPLA2 inh 7 and PAD4 FP conf 16*.
Cc1ccc(C(NC(=O)N2CCOCC2)C(Cl)Cl)cc1F (centres undefined) was read as PME-1 inh 1, PAD4 inh -5, LYPLA1 inh 0, GSTO1 inh 1, Fam108B counter 2 and LYPLA2 inh 9.
Screening O=C(O)CC/C(=N\NC(=O)CNC(=O)c1ccc(F)cc1)c1ccccc1 returned PME-1 inh -6, PAD4 inh 18*, LYPLA1 inh 1, GSTO1 inh -2, Fam108B counter 3, LYPLA2 inh 2 and PAD4 FP conf -6.
For O=C(Cc1ccc(Br)cc1)NC1CCCc2ccccc21 (centres undefined) the results were PME-1 inh 9, PAD4 inh -6, LYPLA1 inh 5, GSTO1 inh 6, Fam108B counter 1 and LYPLA2 inh 2.
`Cc1cc(=O)oc(C)c1C(=O)O` gave PME-1 inh 4, PAD4 inh -3, LYPLA1 inh 2, GSTO1 inh -1, Fam108B counter -1 and LYPLA2 inh 3.
For COc1ccc(S(=O)(=O)NCc2ccccn2)cc1NC(=O)c1ccccc1C the results were PME-1 inh 2, PAD4 inh 1, LYPLA1 inh 0, GSTO1 inh 5, Fam108B counter -1 and LYPLA2 inh -9.
Screening Cc1ccc(C)c(-n2sc3ccc(F)cc3c2=O)c1 returned PME-1 inh 4, PAD4 inh 38*, LYPLA1 inh 1, LYPLA2 inh 9 and PAD4 FP conf 35*.
`Cc1nn(-c2cccc(Cl)c2)c2c1C(c1ccncc1)C(C#N)=C(N)O2` (centres undefined) gave PME-1 inh 6, PAD4 inh 34*, LYPLA1 inh -2, GSTO1 inh 7, Fam108B counter 2, LYPLA2 inh 3 and PAD4 FP conf 6.

Assay outcomes: PubChem BioAssay, The Scripps Research Institute Molecular Screening Center
